This note sets out measurements from PubChem BioAssay (NCATS).

In assay [1] the test system is HEK293. Put plainly: Cytotoxic Profiling of Annotated Libraries Using Quantitative High-Throughput Screening (AID 1296008). Further: nearly all actives have a fitted effect of over 60% in size. The conditions noted are these: Five cell lines viability, CellTiter-Glo ATP luminescence, 48-72 h; max response: active compounds read low. Summed up: (§1)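 Cells exposed to compounds for 48 or 72 hr at 37 degrees Celsius. Viability read as ATP-coupled luminescence with CellTiter-Glo after 10 min at room temperature.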
In general terms: Cellular ATP, detected with luciferase, serves as a proxy for viable cell number.

In assay [2] the test system is NIH3T3. Described as above. To be noted: Five cell lines viability, CellTiter-Glo ATP luminescence, 48-72 h; max response: active compounds read low. Summed up:
as §1

For assay [3], the system named is Es-2. Put plainly: Primary qHTS to identify gynecologic anti-cancer compounds using libraries of approved drugs and bioactive compounds (AID 1345084). Further: nearly all actives have a fitted effect of over 55% in size. The conditions noted are these: Gynecologic cancer cell panel viability, ATPlite luminescence, 48 h; series mostly up to 57.5 µM. Summed up: (§2)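 Five-point cytotoxicity, 48 h drug exposure at 37 C, 5% CO2, on cells seeded 16 h beforehand. ATP content read by ATPlite luminescence.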
A general note: In qHTS, concentration-response curves come from the screen itself.

Assay [4] has as its system HeLa. The description is as above. To be noted: Gynecologic cancer cell panel viability, ATPlite luminescence, 48 h; series mostly up to 57.5 µM. Summed up: as §2
In assay [5] the test system is PA-1. Described as above. The conditions noted are these: Gynecologic cancer cell panel viability, ATPlite luminescence, 48 h; series mostly up to 57.5 µM. The method, boiled down: as §2
The test system of assay [6] is C33A. Described as above. To be noted: Gynecologic cancer cell panel viability, ATPlite luminescence, 48 h; series mostly up to 57.5 µM. The method, boiled down:
as §2

The subject of assay [7] is CAOV3. The assay is described as above. The conditions noted are these: Gynecologic cancer cell panel viability, ATPlite luminescence, 48 h; series mostly up to 57.5 µM. The method, boiled down:
as §2

For assay [8], the system named is CASKI. Described as above. The conditions noted are these: Gynecologic cancer cell panel viability, ATPlite luminescence, 48 h; series mostly up to 57.5 µM. Summed up: as §2
The test system of assay [9] is JEG-3. The assay is described as above. The conditions noted are these: Gynecologic cancer cell panel viability, ATPlite luminescence, 48 h; series mostly up to 57.5 µM. The method, boiled down: as §2
Assay [10] concerns OV90. The assay is described as above. To be noted: Gynecologic cancer cell panel viability, ATPlite luminescence, 48 h; series mostly up to 57.5 µM. The method, boiled down:
as §2

For assay [11], the system named is Hek293T. Described as above. To be noted: Gynecologic cancer cell panel viability, ATPlite luminescence, 48 h, control line for the selectivity index; series mostly up to 57.5 µM. The method, boiled down: as §2

Results filed as inconclusive are left out. Unmarked numbers belong to inactive results. Active and inactive are the calls of the source. The call rests on the fitted dose curve; in most records, active means well fitted curve in the direction sought with a large enough effect; inconclusive means small, poorly fitted or top-dose-only effect, or another doubt; inactive means no such curve, though single readings can be large; an effect the other way counts as inactive or inconclusive.
On the % scale 0 is the no-effect control and ±100 the full control effect; potency means the concentration at half of the fitted maximal effect.

For the compound `CN(C)Cc1ccc(-c2cnn3c(-c4cccc(NC(=O)c5cccc(C(F)(F)F)c5)c4)ccnc23)cc1`, the figures for the Potency in [1] and in [2] were 7.31 µM (active) and 16.4 µM (active), respectively. The Potency result in [3], in [4] and in [5] was “inactive” each time.

Regarding `N#Cc1ccc2ncnc(NCCc3ccccc3)c2c1`, the Potency in assay [1] is 18.4 µM (active). Also, the Potency entry in assay [6], in assay [7], in assay [8], in [3], in [4] and in assay [9] was “inactive” throughout. Moreover, the Potency result in assay [10] and in assay [5] was “inactive” each time.

On to `O=c1ccc2ccc(OCCCCN3CCN(c4cccc5sccc45)CC3)cc2[nH]1`, for which the Potency in assay [1] was 11.6 µM (active). Besides, the max response in [2] is -13.6%. Further, the Potency result in assay [4], in assay [9] and in [5] was “inactive” in each case.

`CCCCCCCCC(=O)N[C@H](CN1CCCC1)[C@H](O)c1ccc2c(c1)OCCO2`: in assay [1], the Potency is 7.31 µM (active). In addition, the Potency result in assay [6], in [8], in assay [3], in assay [4], in assay [9] and in assay [5] was “inactive” throughout.

Take `Cc1cc(N2CCOCC2)ccc1Nc1nc(NC2CCCCC2)c2[nH]cnc2n1`: the Potency in assay [1] is 0.326 µM (active). In addition, the Potency entry in assay [6], in assay [7], in assay [8], in assay [3], in [4] and in assay [11] was “inactive” in each case. The Potency entry in [9] and in [10] was “inactive” throughout.

For `C=C1C(=O)O[C@@H]2C[C@@]3(C)CCCC(=C)[C@]3(O)C[C@H]12`, the Potency in assay [1] is 13 µM (active). The Potency result in assay [6], in [8], in assay [3], in assay [4], in assay [9] and in [10] was “inactive” each time.

Regarding `Cn1ncc(Cl)c1-c1cc(C(=O)N[C@H](CN)Cc2ccc(F)c(F)c2)oc1Cl`, the Potency is 0.366 µM (active) in assay [1], 2.24 µM (active) in [6], 3.98 µM (active) in assay [8] and 14.1 µM (active) in assay [10]. In addition, the Potency entry in assay [7], in assay [3], in assay [4] and in [9] was “inactive” in each case.

As to `CCC(CC)C(c1ccc(Nc2nc3ccccc3s2)cc1)n1cncn1` (stereo not drawn), the Potency was 10.3 µM (active) in [1]; 25.1 µM (active) in [6]; 28.2 µM (active) in assay [7]; 35.5 µM (active) in assay [4]; 31.6 µM (active) in assay [9]; 31.6 µM (active) in assay [10]. Further, the Potency in assay [5] was 22.4 µM (active).

As for `C=CC(=O)N1CCN(C(=O)CNc2cc(-c3ccccc3Cl)c(Cl)cc2OC)CC1`, in assay [1], the Potency is 18.4 µM (active). Moreover, the Potency result in assay [6], in [8], in assay [3], in assay [4], in assay [11] and in assay [9] was “inactive” each time. Further, the Potency result in assay [10] and in [5] was “inactive” each time.

In the case of `COc1ccc(Oc2c(Cl)cnn(-c3cc(C)cc(C)c3)c2=O)cc1`, the Potency is 8.2 µM (active) in [1], 25.9 µM (active) in [2] and 28.2 µM (active) in [7]. Besides, the Potency result in assay [3], in assay [4] and in assay [11] was “inactive” each time.

Take `Cc1cc2occ(CN(C)CCN(C)Cc3cn(-c4cccc(C(F)(F)F)c4)c4ccccc34)c(=O)c2cc1C`: the results for the Potency in assay [1] and in assay [6] were 8.2 µM (active) and 31.6 µM (active), respectively.

As to `N#C/C(=C1\Nc2ccccc2S1)c1ccnc(NCCc2cccnc2)n1`, in assay [1], the Potency was 7.31 µM (active). Further, the Potency entry in assay [6], in assay [7], in assay [8], in assay [9] and in assay [10] was “inactive” throughout.

For `O=C(NC1(c2ccccc2)CC1)c1c(CN2CCC(N3CCCCC3)CC2)c(-c2cccc(C(F)(F)F)c2)nc2cc(Br)ccc12`, the Potency in assay [1] is 14.6 µM (active); in [10], 17.8 µM (active). Also, the Potency result in assay [6], in assay [8], in assay [3], in assay [4] and in assay [9] was “inactive” each time.

Regarding `C/C=C(/C)C(=O)O[C@H]1[C@H](OC(=O)/C(C)=C\C)[C@@]23C(CC1(C)C)[C@]1(CCC4[C@@]5(C)CC[C@H](O[C@@H]6O[C@H](C(=O)O)[C@@H](O)[C@H](O[C@@H]7O[C@H](CO)[C@H](O)[C@H](O)[C@H]7O[C@@H]7O[C@@H](C)[C@H](O)[C@@H](O)[C@H]7O[C@@H]7OC[C@@H](O)[C@H](O)[C@H]7O)[C@H]6O[C@@H]6O[C@H](CO)[C@H](O)[C@H](O)[C@H]6O)C(C)(C)C5CC[C@@]4(C)[C@]1(C)C[C@H]2O)O[C@H]3O` (stereo partly drawn), the Potency in assay [1] is 1.74 µM (active). Besides, the activity change, negative = cytotoxicity in [6] is -26.4% [at 6.55 µM]; in [8], -8.52% [at 6.55 µM]; in [3] it was 0.581% [at 6.55 µM]; in assay [4], 16.8% [at 6.55 µM].

Consider `C=C1C(=O)O[C@@H]2C3=C(C)CCC[C@]3(C)CC[C@@]12O`, for which the Potency in assay [1] is 8.2 µM (active); in assay [2], 14.6 µM (active). Further, the Potency result in assay [4] and in assay [9] was “inactive” in each case.

In the case of `Nc1cccc(CNC(=O)c2ccc(Oc3ccc(OCc4cccc(F)c4)cc3)nc2)c1`, the Potency in [1] was 11.6 µM (active). In addition, the Potency entry in assay [6], in assay [8], in assay [3], in assay [4], in assay [11] and in assay [9] was “inactive” each time. In addition, the Potency entry in assay [10] and in assay [5] was “inactive” throughout.

Regarding `COc1cc2c(cc1OC)CN(C(=O)/C=C/c1c(-c3ccccc3)n(C)c3ncccc13)CC2`, the Potency in assay [1] is 7.31 µM (active). Further, the Potency result in assay [6], in assay [8], in assay [3], in assay [4], in assay [9] and in [10] was “inactive” each time. The Potency entry in assay [5] was “inactive”.

Take `O=C(Nc1ccc2[nH]nc(-c3ccncc3)c2c1)[C@@H]1CCN(CC(=O)N2CCN(c3ccc(-c4ncccn4)cc3)CC2)C1`: the Potency in [1] was 10.3 µM (active). Also, the Potency result in assay [6], in [7], in assay [8], in [11], in [9] and in assay [5] was “inactive” each time.

Take `C=C1CC2[C@@]3(C)C=CC(=O)C(C)(C)C3=C(O)C(=O)[C@@]2(C)C2(C(=O)OC)C(=O)C(C)OC(=O)[C@@]12C` (stereo partly drawn): the Potency in assay [1] was 7.96 µM (active). Further, the Potency entry in [6], in assay [7], in assay [8], in assay [3] and in [9] was “inactive” in each case.

With `CCCc1cc(C)[nH]c(=O)c1CNC(=O)c1cc(-c2ccc(N3CCN(C(C)C)CC3)nc2)cc2c1cnn2C(C)C`, the Potency in assay [1] is 11.6 µM (active). In addition, the Potency result in assay [6], in assay [8], in assay [3], in [4] and in assay [11] was “inactive” throughout.

Turning to `O=C(NC1CCN(CCCCC2(C(=O)NCC(F)(F)F)c3ccccc3-c3ccccc32)CC1)c1ccccc1-c1ccc(C(F)(F)F)cc1`, the values for the Potency in assay [1], in assay [2] and in assay [5] were 11.6 µM (active), 7.31 µM (active) and 31.6 µM (active), respectively.

As for `C=C(C)C(=O)O[C@H]1C[C@@](C)(O)C2(O)CCC(C)(/C=C3/OC(=O)C(COC)=C31)O2` (stereo partly drawn), the Potency in assay [1] is 3.21 µM (active); in assay [2], 10.1 µM (active); in [3] it was 11.2 µM (active); in assay [5], 10 µM (active). For the same compound, the Potency result in assay [4] is “inactive”.

Turning to `Clc1ccc(Nc2nc3ccccc3c3nc(C4CCCCC4)[nH]c23)cc1Cl`, the Potency in assay [1] was 11.6 µM (active); in [2], 20.6 µM (active). Also, the Potency result in [8] and in assay [9] was “inactive” each time.

For the compound `Fc1ccc(-n2cc(CCCCN3CCC4(CC3)OCc3ccccc34)c3ccccc32)cc1`, the Potency in [1] was 18.4 µM (active); in assay [2], 16.4 µM (active). The Potency result in assay [8], in assay [3], in assay [4], in [11] and in [9] was “inactive” throughout.

For the compound `C=C1C(=O)OC2/C=C(/C)C3=CC(=O)C(C)(CC(OC(=O)/C(C)=C/COC(C)=O)C12)O3` (stereo not drawn), the Potency in assay [1] was 2 µM (active); in [2], 3.99 µM (active); in assay [3], 7.08 µM (active). For the same compound, the Potency result in assay [4] and in assay [10] was “inactive” each time.

`C=C(NC(=O)C(=C)NC(=O)c1csc(C2=NC3c4csc(n4)C4NC(=O)c5csc(n5)C(C(C)(O)C(C)O)NC(=O)C5CSC(=N5)/C(=C/C)NC(=O)C(C(C)O)NC(=O)c5csc(n5)C3(CC2)NC(=O)C(C)NC(=O)C(=C)NC(=O)C(C)NC(=O)C(C(C)CC)NC2C=Cc3c(C(C)O)cc(nc3C2O)C(=O)OC4C)n1)C(N)=O` (stereo not drawn): the Potency is 1.16 µM (active) in [1]; 4.61 µM (active) in assay [2]; 25.1 µM (active) in [7]; 17.8 µM (active) in [11]; 28.2 µM (active) in [5]. Further, the Potency entry in assay [4] and in assay [10] was “inactive” throughout.
